{"source": "paper PMC5540273", "about": "(PLoS ONE, 2017);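 note: KINOMEscan kinase panel screen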", "data": [{"tested_on": "WNK3", "conditions": "concentration: 1 μM, replicates: in singlicate; n = 1", "units": {"%Inh": "%"}, "values": [{"smiles": "Nc1nc(N)c2nc(-c3ccccc3)[nH]c2n1", "note": "[SKF-12778]", "%Inh": 11}, {"smiles": "COc1cc2nccc(Nc3cccc(Oc4ccccc4)c3)c2cc1OC.Cl", "note": "[GW284543]", "%Inh": 10}, {"smiles": "CCc1ccc(-c2ccc3c(c2)-c2nn(C)cc2S(=O)(=O)N3C)cc1", "%Inh": 0}, {"smiles": "O=C(NCc1cccs1)c1cc(C(=O)c2c(Cl)cccc2Cl)c[nH]1", "note": "[GW823670]", "%Inh": 0}, {"smiles": "CCCC(=O)Nc1n[nH]c2ncc(-c3cccc4ccccc34)cc12", "note": "[SB-642057]", "%Inh": 0}, {"smiles": "CCC(=O)c1c(-c2ccccc2)c2cc(Cl)ccc2c(=O)n1Cc1cc(S(C)(=O)=O)n(CC(F)F)n1", "%Inh": 0}, {"smiles": "Nc1ncnc2c1ncn2-c1cccc(F)c1", "note": "[SKF-97560]", "%Inh": 0}, {"smiles": "Cc1c(Cn2c(C)nn3c(=O)cc(N4CCO[C@H](C)C4)nc23)cccc1C(F)(F)F", "note": "[GSK2373690]", "%Inh": 20}, {"smiles": "COc1cc(Nc2nccc(N3CCC(NC(=O)C4COc5ccccc5O4)C3)n2)cc(OC)c1OC", "note": "(stereo not drawn) [GSK1379761]", "%Inh": 46}, {"smiles": "Cc1ccccc1COc1cc(-n2cnc3cc(Cl)ccc32)sc1C(N)=O", "note": "[GW813349]", "%Inh": 6}, {"smiles": "Cc1ccc(-c2ccc3c(ccc4sc5c(c43)NC[C@@H](C)N=C5N(C)C)n2)cn1", "%Inh": 0}, {"smiles": "Fc1cccc(CSc2nnc(-c3ccc4c(c3)CCO4)o2)c1", "%Inh": 0}, {"smiles": "CN1C(=O)C(Nc2cc(Cl)c(O)c(Cl)c2)=C(c2ccc(Cl)cc2)C1=O", "note": "[SB-404321]", "%Inh": 0}, {"smiles": "CCC(=O)c1c(-c2ccccc2)c2cc(Cl)ccc2c(=O)n1Cc1ccc(C(=O)O)cc1", "%Inh": 0}, {"smiles": "COc1cc(Nc2nccc(N3CCC(NC(=O)C(C)c4ccc(Cl)cc4)C3)n2)cc(OC)c1OC", "note": "(stereo not drawn) [GSK1379757]", "%Inh": 15}, {"smiles": "C[C@@H]1CC[C@H](C(=O)NC2CCCCC2)CN1c1cc(-c2ccc3c(N)n[nH]c3c2)nc(N)n1", "note": "[GSK2291363]", "%Inh": 21}, {"smiles": "COc1ccc(-c2coc3ccc(-c4nnc(SCc5cccc(C#N)c5)o4)cc23)cc1", "%Inh": 0}, {"smiles": "CCS(=O)c1ccc(-c2coc3ccc(-c4nnc(C)o4)cc23)cc1", "note": "(stereo not drawn)", "%Inh": 0}, {"smiles": "Cc1cc(Nc2nc(-c3cccc(C)n3)nc3ccccc23)ccn1", "note": "[GW872411]", "%Inh": 0}, {"smiles": "COC(=O)c1c(-c2ccccc2)c2cc(Br)ccc2c(=O)n1Cc1ccc(S(C)(=O)=O)cc1", "%Inh": 0}, {"smiles": "Nc1nccc2scc(-c3ccc4c(c3)CCN4C(=O)Cc3ccccc3)c12", "note": "[GSK2576924]", "%Inh": 27}, {"smiles": "O=C(NCCNc1ccnc(Nc2ccc(F)cc2)n1)Nc1ccc2c(c1)OCO2", "note": "[GSK1379882]", "%Inh": 30}, {"smiles": "COC(=O)c1c(-c2ccccc2)c2cc(Br)ccc2c(=O)n1Cc1ccc(NC(=O)CCC(=O)O)cc1", "%Inh": 0}, {"smiles": "Nc1ncnc2c1ncn2-c1ccc(Cl)cc1", "note": "[AH2635]", "%Inh": 34}, {"smiles": "O=C(Nc1n[nH]c2cc(-c3ccccc3F)ccc12)C1CC1", "note": "[SB-733371]", "%Inh": 0}, {"smiles": "Nc1n[nH]c2nnc(-c3ccccc3)c(-c3ccccc3)c12", "note": "[GW554060]", "%Inh": 18}, {"smiles": "FC(F)(F)c1ccc(-c2ncn(CCCN3CCOCC3)c2-c2ccncc2)cc1", "note": "[SB-217780]", "%Inh": 15}, {"smiles": "COc1ccc(-n2cnc3c(N)ncnc32)cc1", "note": "[SKF-97236]", "%Inh": 0}, {"smiles": "CCC(=O)c1c(-c2ccccc2)c2cc(Cl)ccc2c(=O)n1Cc1cc(C(=O)NC2CC2)n(C)n1", "%Inh": 0}, {"smiles": "CCC(=O)c1c(-c2ccccc2)c2cc(Cl)ccc2c(=O)n1Cc1cc(S(C)(=O)=O)n(CCC(C)(C)O)n1", "%Inh": 0}, {"smiles": "COC(=O)c1c(-c2ccccc2)c2cc(C)ccc2c(=O)n1Cc1ccccc1", "%Inh": 0}, {"smiles": "COc1cc(Nc2ccnc3ccc(C(F)(F)F)cc23)cc(OC)c1OC", "note": "[GW577382]", "%Inh": 27}, {"smiles": "COc1ccc(-c2cc3c(C)nc(N)nc3n([C@H]3CC[C@H](OCCO)CC3)c2=O)cn1", "%Inh": 0}, {"smiles": "Cc1nnc(-c2ccc3ncn(-c4ccc(S(C)=O)cc4)c3c2)o1", "note": "(stereo not drawn)", "%Inh": 0}, {"smiles": "COc1cc2ncn(-c3cc(OCc4ccc(S(C)(=O)=O)cc4)c(C(N)=O)s3)c2cc1OC", "note": "[GW869979]", "%Inh": 0}, {"smiles": "CCC(=O)c1c(-c2ccccc2)c2cc(Cl)ccc2c(=O)n1Cc1cc(S(C)(=O)=O)n(CC(N)=O)n1", "%Inh": 0}]}, {"tested_on": "WNK4", "conditions": "concentration: 1 μM, replicates: in singlicate; n = 1", "units": {"%Inh": "%"}, "values": [{"smiles": "Nc1nc(N)c2nc(-c3ccccc3)[nH]c2n1", "note": "[SKF-12778]", "%Inh": 17}, {"smiles": "COc1cc2nccc(Nc3cccc(Oc4ccccc4)c3)c2cc1OC.Cl", "note": "[GW284543]", "%Inh": 0}, {"smiles": "CCc1ccc(-c2ccc3c(c2)-c2nn(C)cc2S(=O)(=O)N3C)cc1", "%Inh": 0}, {"smiles": "O=C(NCc1cccs1)c1cc(C(=O)c2c(Cl)cccc2Cl)c[nH]1", "note": "[GW823670]", "%Inh": 0}, {"smiles": "CCCC(=O)Nc1n[nH]c2ncc(-c3cccc4ccccc34)cc12", "note": "[SB-642057]", "%Inh": 0}, {"smiles": "CCC(=O)c1c(-c2ccccc2)c2cc(Cl)ccc2c(=O)n1Cc1cc(S(C)(=O)=O)n(CC(F)F)n1", "%Inh": 0}, {"smiles": "Nc1ncnc2c1ncn2-c1cccc(F)c1", "note": "[SKF-97560]", "%Inh": 54}, {"smiles": "Cc1c(Cn2c(C)nn3c(=O)cc(N4CCO[C@H](C)C4)nc23)cccc1C(F)(F)F", "note": "[GSK2373690]", "%Inh": 0}, {"smiles": "COc1cc(Nc2nccc(N3CCC(NC(=O)C4COc5ccccc5O4)C3)n2)cc(OC)c1OC", "note": "(stereo not drawn) [GSK1379761]", "%Inh": 50}, {"smiles": "Cc1ccccc1COc1cc(-n2cnc3cc(Cl)ccc32)sc1C(N)=O", "note": "[GW813349]", "%Inh": 0}, {"smiles": "Cc1ccc(-c2ccc3c(ccc4sc5c(c43)NC[C@@H](C)N=C5N(C)C)n2)cn1", "%Inh": 0}, {"smiles": "Fc1cccc(CSc2nnc(-c3ccc4c(c3)CCO4)o2)c1", "%Inh": 0}, {"smiles": "CN1C(=O)C(Nc2cc(Cl)c(O)c(Cl)c2)=C(c2ccc(Cl)cc2)C1=O", "note": "[SB-404321]", "%Inh": 0}, {"smiles": "CCC(=O)c1c(-c2ccccc2)c2cc(Cl)ccc2c(=O)n1Cc1ccc(C(=O)O)cc1", "%Inh": 0}, {"smiles": "COc1cc(Nc2nccc(N3CCC(NC(=O)C(C)c4ccc(Cl)cc4)C3)n2)cc(OC)c1OC", "note": "(stereo not drawn) [GSK1379757]", "%Inh": 10}, {"smiles": "C[C@@H]1CC[C@H](C(=O)NC2CCCCC2)CN1c1cc(-c2ccc3c(N)n[nH]c3c2)nc(N)n1", "note": "[GSK2291363]", "%Inh": 0}, {"smiles": "COc1ccc(-c2coc3ccc(-c4nnc(SCc5cccc(C#N)c5)o4)cc23)cc1", "%Inh": 3}, {"smiles": "CCS(=O)c1ccc(-c2coc3ccc(-c4nnc(C)o4)cc23)cc1", "note": "(stereo not drawn)", "%Inh": 11}, {"smiles": "Cc1cc(Nc2nc(-c3cccc(C)n3)nc3ccccc23)ccn1", "note": "[GW872411]", "%Inh": 0}, {"smiles": "COC(=O)c1c(-c2ccccc2)c2cc(Br)ccc2c(=O)n1Cc1ccc(S(C)(=O)=O)cc1", "%Inh": 0}, {"smiles": "Nc1nccc2scc(-c3ccc4c(c3)CCN4C(=O)Cc3ccccc3)c12", "note": "[GSK2576924]", "%Inh": 0}, {"smiles": "O=C(NCCNc1ccnc(Nc2ccc(F)cc2)n1)Nc1ccc2c(c1)OCO2", "note": "[GSK1379882]", "%Inh": 12}, {"smiles": "COC(=O)c1c(-c2ccccc2)c2cc(Br)ccc2c(=O)n1Cc1ccc(NC(=O)CCC(=O)O)cc1", "%Inh": 0}, {"smiles": "Nc1ncnc2c1ncn2-c1ccc(Cl)cc1", "note": "[AH2635]", "%Inh": 32}, {"smiles": "O=C(Nc1n[nH]c2cc(-c3ccccc3F)ccc12)C1CC1", "note": "[SB-733371]", "%Inh": 6}, {"smiles": "Nc1n[nH]c2nnc(-c3ccccc3)c(-c3ccccc3)c12", "note": "[GW554060]", "%Inh": 14}, {"smiles": "FC(F)(F)c1ccc(-c2ncn(CCCN3CCOCC3)c2-c2ccncc2)cc1", "note": "[SB-217780]", "%Inh": 0}, {"smiles": "COc1ccc(-n2cnc3c(N)ncnc32)cc1", "note": "[SKF-97236]", "%Inh": 0}, {"smiles": "CCC(=O)c1c(-c2ccccc2)c2cc(Cl)ccc2c(=O)n1Cc1cc(C(=O)NC2CC2)n(C)n1", "%Inh": 22}, {"smiles": "CCC(=O)c1c(-c2ccccc2)c2cc(Cl)ccc2c(=O)n1Cc1cc(S(C)(=O)=O)n(CCC(C)(C)O)n1", "%Inh": 25}, {"smiles": "COC(=O)c1c(-c2ccccc2)c2cc(C)ccc2c(=O)n1Cc1ccccc1", "%Inh": 0}, {"smiles": "COc1cc(Nc2ccnc3ccc(C(F)(F)F)cc23)cc(OC)c1OC", "note": "[GW577382]", "%Inh": 0}, {"smiles": "COc1ccc(-c2cc3c(C)nc(N)nc3n([C@H]3CC[C@H](OCCO)CC3)c2=O)cn1", "%Inh": 0}, {"smiles": "Cc1nnc(-c2ccc3ncn(-c4ccc(S(C)=O)cc4)c3c2)o1", "note": "(stereo not drawn)", "%Inh": 0}, {"smiles": "COc1cc2ncn(-c3cc(OCc4ccc(S(C)(=O)=O)cc4)c(C(N)=O)s3)c2cc1OC", "note": "[GW869979]", "%Inh": 51}, {"smiles": "CCC(=O)c1c(-c2ccccc2)c2cc(Cl)ccc2c(=O)n1Cc1cc(S(C)(=O)=O)n(CC(N)=O)n1", "%Inh": 0}]}]}
